Laboratory results: the supplement of paper PMC12067093, “Discovery and optimisation of a covalent ligand for TRIM25 and its application to targeted protein ubiquitination” (Chemical Science, 2025)
The full data set covers some 21,000 targets. This sample favours those with the largest changes.

Columns and labels:
Assay in all cases: probe-labelled cysteine peptide fold change vs DMSO (competition) (log2 fold change); higher = less target engagement (more negative = stronger competition)
Conditions in all cases: THP-1, incubation time: 4 h
[1] = biological target: A6NIZ1_A6NIZ1_118_VKDTDDVPMILVGNKCDLEDERVVGK<|>RAP1B_P61224_118_VKDTDDVPMILVGNKCDLEDERVVGK (UniProt P61224+A6NIZ1)
[2] = biological target: A6NNZ2_A6NNZ2_303_NMMAACDPR<|>TUBB4A_P04350_303_NMMAACDPR<|>TUBB_P07437_303_NMMAACDPR<|>TUBB4B_P68371_303_NMMAACDPR<|>TUBB3_Q13509_303_NMMAACDPR<|>TUBB2A_Q3ZCM7_303_NMMAACDPR<|>TUBB8_Q9BUF5_303_NMMAACDPR<|>TUBB6_Q9BVA1_303_NMMAACDPR (UniProt Q9BVA1+Q3ZCM7+Q13509+P68371+P07437+P04350+Q9BUF5+A6NNZ2)
[3] = biological target: ABCC1_P33527_1047_CLHVDLLHSILR (UniProt P33527)
[4] = biological target: ABCF2_Q9UG63_586_LIQQVAQEIWVCEK (UniProt Q9UG63)
[5] = biological target: ABHD10_Q9NUJ1_229_EAEHHCLLHSPIPVNCPIR (UniProt Q9NUJ1)
[6] = biological target: ABHD15_Q6UXT9_323_EFEEALFCHTK (UniProt Q6UXT9)
[7] = biological target: ABHD16A_O95870_544_HLHNFEATHCTPLPAQNFQMPWHL (UniProt O95870)
[8] = biological target: ABHD17B_Q5VST6_250_CQRPVEPLWVEGAGHNDVELYGQYLER (UniProt Q5VST6)
[9] = biological target: ACAA1_P09110_123_QCSSGLQAVASIAGGIR (UniProt P09110)
[10] = biological target: ACAA1_P09110_177_ARDCLIPMGITSENVAER (UniProt P09110)
[11] = biological target: ACAA2_P42765_116_EAEVVLCGGTESMSQAPYCVR (UniProt P42765)
[12] = biological target: ACAD9_Q9H845_271_GSNTCEVHFENTK (UniProt Q9H845)
[13] = biological target: ACADS_P16219_109_GCASTGVIMSVNNSLYLGPILK (UniProt P16219)
[14] = biological target: ACADVL_P49748_237_TSAVPSPCGK (UniProt P49748)
[15] = biological target: ACADVL_P49748_477_LFVALQGCMDK (UniProt P49748)
[16] = biological target: ACADVL_P49748_603_MLCDTWCIEAAAR (UniProt P49748)
[17] = biological target: ACAP2_Q15057_329_FCFEVVSPTK (UniProt Q15057)
[18] = biological target: ACAP2_Q15057_691_GPLHHATVLGHTGQVCLFLK (UniProt Q15057)
[19] = biological target: ACAT1_P24752_196_IHMGSCAENTAK (UniProt P24752)
[20] = biological target: ACAT1_P24752_413_QGEYGLASICNGGGGASAMLIQK (UniProt P24752)
[21] = biological target: ACAT2_Q9BWD1_360_VNIEGGAIALGHPLGASGCR (UniProt Q9BWD1)
[22] = biological target: ACLY_P53396_633_GVTIIGPATVGGIKPGCFK (UniProt P53396)
[23] = biological target: ACO2_Q99798_451_DLGGIVLANACGPCIGQWDRK (UniProt Q99798)
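Note: competitive profiling in live THP-1 cells: cysteine peptides tagged with an iodoacetamide desthiobiotin (IA-DTB) probe, intensity after compound treatment relative to DMSO-treated cells.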

Sequence of UniProt Q99798 (Q99798 whole entry, looked up): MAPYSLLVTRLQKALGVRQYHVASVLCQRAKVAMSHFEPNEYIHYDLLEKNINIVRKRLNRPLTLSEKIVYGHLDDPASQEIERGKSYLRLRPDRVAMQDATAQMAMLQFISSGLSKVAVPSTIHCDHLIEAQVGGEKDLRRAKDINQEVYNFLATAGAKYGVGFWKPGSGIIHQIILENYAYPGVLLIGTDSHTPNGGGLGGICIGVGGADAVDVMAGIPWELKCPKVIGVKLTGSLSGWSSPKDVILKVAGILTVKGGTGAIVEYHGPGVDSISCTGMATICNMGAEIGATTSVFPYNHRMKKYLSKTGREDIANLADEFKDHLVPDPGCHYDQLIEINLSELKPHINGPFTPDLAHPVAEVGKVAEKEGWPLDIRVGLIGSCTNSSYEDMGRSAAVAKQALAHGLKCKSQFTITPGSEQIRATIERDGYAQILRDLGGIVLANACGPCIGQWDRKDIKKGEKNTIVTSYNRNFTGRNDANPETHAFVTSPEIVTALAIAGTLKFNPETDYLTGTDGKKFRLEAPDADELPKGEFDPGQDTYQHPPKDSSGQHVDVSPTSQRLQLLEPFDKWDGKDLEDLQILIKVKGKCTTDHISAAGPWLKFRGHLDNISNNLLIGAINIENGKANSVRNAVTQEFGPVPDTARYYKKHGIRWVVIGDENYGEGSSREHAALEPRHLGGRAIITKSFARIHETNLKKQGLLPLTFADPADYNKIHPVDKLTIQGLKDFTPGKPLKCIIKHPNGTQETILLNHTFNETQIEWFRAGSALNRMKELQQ
Sequence of UniProt Q15057 (Q15057 whole entry, looked up): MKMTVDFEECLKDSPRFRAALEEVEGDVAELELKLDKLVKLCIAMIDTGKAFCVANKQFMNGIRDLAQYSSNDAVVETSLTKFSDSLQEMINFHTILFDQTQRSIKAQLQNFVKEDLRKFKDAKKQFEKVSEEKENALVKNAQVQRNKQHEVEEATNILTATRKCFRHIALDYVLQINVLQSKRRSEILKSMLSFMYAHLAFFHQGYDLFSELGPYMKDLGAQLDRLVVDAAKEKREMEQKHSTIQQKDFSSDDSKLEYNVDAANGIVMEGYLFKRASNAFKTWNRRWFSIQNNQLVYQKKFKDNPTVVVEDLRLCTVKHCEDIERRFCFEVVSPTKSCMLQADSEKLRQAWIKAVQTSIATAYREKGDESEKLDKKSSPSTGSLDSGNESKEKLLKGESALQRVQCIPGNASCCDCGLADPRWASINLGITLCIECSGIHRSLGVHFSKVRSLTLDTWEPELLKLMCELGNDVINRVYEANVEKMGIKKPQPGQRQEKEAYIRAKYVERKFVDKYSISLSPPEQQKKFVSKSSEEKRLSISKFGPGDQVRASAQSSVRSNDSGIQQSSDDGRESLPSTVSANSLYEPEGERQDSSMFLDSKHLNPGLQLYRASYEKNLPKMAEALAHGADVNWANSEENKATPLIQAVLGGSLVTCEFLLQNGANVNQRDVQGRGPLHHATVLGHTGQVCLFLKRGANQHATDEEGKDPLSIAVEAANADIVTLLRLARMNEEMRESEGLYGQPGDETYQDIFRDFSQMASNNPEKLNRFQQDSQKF
Sequence of ACAP2_Q15057_329_FCFEVVSPTK (Q15057 whole entry, looked up): as above
Sequence of UniProt Q9H845 (Q9H845 whole entry, looked up): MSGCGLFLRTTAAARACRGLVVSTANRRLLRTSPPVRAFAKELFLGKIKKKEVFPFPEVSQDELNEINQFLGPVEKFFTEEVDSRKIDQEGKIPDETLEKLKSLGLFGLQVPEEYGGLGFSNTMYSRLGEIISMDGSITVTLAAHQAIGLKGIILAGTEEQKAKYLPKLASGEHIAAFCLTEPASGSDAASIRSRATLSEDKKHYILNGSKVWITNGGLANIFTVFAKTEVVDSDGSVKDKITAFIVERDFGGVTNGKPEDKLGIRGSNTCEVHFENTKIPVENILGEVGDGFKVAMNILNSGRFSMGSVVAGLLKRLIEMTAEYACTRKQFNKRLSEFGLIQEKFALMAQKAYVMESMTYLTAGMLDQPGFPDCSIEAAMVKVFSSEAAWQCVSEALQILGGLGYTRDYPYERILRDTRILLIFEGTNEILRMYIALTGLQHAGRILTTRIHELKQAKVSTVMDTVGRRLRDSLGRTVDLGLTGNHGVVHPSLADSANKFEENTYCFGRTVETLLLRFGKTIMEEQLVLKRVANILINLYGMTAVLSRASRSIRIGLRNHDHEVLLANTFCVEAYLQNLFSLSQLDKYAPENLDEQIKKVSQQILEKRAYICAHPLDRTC
Sequence of UniProt P53396 (P53396 whole entry, looked up): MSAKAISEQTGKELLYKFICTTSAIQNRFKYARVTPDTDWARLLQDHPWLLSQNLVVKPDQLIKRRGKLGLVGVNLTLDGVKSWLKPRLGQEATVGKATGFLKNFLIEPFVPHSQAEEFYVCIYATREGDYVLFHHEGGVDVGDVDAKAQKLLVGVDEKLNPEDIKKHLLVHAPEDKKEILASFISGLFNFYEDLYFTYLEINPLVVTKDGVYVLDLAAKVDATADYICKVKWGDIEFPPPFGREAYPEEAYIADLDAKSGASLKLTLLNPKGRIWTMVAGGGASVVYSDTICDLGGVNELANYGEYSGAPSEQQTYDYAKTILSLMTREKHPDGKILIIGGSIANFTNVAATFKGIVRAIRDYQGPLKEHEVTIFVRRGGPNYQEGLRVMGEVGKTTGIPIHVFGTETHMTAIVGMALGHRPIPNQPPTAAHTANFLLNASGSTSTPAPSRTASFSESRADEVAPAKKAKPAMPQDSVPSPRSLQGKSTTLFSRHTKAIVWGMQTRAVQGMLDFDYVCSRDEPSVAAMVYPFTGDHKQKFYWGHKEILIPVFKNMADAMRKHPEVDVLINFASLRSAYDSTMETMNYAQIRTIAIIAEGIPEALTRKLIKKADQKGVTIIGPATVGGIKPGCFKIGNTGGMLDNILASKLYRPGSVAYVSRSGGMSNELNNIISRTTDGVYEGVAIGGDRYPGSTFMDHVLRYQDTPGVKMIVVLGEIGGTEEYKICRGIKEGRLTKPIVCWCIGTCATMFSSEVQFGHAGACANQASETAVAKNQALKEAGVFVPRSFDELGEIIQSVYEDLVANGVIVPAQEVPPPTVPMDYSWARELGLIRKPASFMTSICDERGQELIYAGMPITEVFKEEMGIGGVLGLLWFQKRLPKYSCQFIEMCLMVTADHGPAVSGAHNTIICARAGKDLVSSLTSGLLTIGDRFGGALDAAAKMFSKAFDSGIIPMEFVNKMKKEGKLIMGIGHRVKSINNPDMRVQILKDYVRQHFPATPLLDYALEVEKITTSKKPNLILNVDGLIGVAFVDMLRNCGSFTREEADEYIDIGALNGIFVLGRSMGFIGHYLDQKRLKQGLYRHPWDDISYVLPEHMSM
Sequence of UniProt P49748 (P49748 whole entry, looked up): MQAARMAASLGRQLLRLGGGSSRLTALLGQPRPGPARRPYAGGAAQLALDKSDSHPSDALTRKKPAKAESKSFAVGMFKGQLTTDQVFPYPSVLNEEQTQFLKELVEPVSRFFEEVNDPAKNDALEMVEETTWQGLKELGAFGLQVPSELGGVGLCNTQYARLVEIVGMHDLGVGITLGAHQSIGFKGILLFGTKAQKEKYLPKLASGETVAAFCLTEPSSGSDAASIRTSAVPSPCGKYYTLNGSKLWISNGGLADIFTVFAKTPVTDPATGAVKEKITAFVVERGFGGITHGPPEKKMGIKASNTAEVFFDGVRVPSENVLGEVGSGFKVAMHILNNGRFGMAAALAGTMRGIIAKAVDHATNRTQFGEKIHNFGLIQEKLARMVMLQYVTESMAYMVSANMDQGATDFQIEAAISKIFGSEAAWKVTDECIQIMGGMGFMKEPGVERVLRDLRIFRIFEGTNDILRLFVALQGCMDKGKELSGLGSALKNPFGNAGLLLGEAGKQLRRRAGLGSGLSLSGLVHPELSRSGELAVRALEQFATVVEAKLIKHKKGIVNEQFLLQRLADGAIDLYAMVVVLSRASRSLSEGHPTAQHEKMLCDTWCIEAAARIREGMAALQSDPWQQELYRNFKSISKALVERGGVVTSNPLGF
Sequence of ACADVL_P49748_237_TSAVPSPCGK (P49748 whole entry, looked up): as above
Sequence of ACADVL_P49748_477_LFVALQGCMDK (P49748 whole entry, looked up): as above
Sequence of UniProt Q5VST6 (Q5VST6 whole entry, looked up): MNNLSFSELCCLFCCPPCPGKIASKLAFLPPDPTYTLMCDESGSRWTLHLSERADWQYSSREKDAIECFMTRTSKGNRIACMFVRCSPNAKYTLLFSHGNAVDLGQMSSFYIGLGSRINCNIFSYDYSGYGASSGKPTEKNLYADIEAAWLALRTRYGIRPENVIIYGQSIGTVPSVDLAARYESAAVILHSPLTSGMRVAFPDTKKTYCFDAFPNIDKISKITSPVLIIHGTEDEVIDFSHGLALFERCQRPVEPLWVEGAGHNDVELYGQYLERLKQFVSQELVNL
Sequence of UniProt O95870 (O95870 whole entry, looked up): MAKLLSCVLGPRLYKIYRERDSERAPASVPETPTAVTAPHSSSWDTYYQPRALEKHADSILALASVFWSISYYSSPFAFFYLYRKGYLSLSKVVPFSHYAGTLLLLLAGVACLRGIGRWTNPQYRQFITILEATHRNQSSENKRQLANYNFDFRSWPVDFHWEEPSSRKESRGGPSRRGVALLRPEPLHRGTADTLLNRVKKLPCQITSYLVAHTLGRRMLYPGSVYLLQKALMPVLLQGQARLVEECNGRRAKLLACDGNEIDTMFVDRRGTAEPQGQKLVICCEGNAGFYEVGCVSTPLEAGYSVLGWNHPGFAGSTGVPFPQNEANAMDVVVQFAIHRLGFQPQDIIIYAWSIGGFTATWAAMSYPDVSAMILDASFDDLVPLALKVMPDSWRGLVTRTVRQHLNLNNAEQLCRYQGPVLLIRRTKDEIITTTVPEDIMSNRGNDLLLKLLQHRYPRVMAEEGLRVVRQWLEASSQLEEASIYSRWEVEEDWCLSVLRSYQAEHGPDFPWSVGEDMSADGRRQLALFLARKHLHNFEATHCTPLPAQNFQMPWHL

SMILES: Cc1cc(C(=O)N2CCCN(C(=O)CCl)CC2)ccc1-c1ccccc1 [compound 10]
- probe-labelled cysteine peptide fold change ([1]; 10 µM): -0.667
- probe-labelled cysteine peptide fold change ([1]; 50 µM): -1.16
- probe-labelled cysteine peptide fold change ([2]; 10 µM): -0.0352
- probe-labelled cysteine peptide fold change ([2]; 50 µM): -0.104
- probe-labelled cysteine peptide fold change ([3]; 10 µM): -0.245
- probe-labelled cysteine peptide fold change ([3]; 50 µM): -0.823
- probe-labelled cysteine peptide fold change ([4]; 10 µM): 0.35
- probe-labelled cysteine peptide fold change ([4]; 50 µM): 0.325
- probe-labelled cysteine peptide fold change ([5]; 10 µM): 0.0491
- probe-labelled cysteine peptide fold change ([5]; 50 µM): 0.0493
- probe-labelled cysteine peptide fold change ([6]; 10 µM): 0.0269
- probe-labelled cysteine peptide fold change ([6]; 50 µM): -0.0455
- probe-labelled cysteine peptide fold change ([7]; 10 µM): -0.497
- probe-labelled cysteine peptide fold change ([7]; 50 µM): -1.15
- probe-labelled cysteine peptide fold change ([8]; 10 µM): 0.198
- probe-labelled cysteine peptide fold change ([8]; 50 µM): 0.147
- probe-labelled cysteine peptide fold change ([9]; 10 µM): -0.136
- probe-labelled cysteine peptide fold change ([9]; 50 µM): -0.197
- probe-labelled cysteine peptide fold change ([10]; 10 µM): -0.114
- probe-labelled cysteine peptide fold change ([10]; 50 µM): 0.0101
- probe-labelled cysteine peptide fold change ([11]; 10 µM): -0.0523
- probe-labelled cysteine peptide fold change ([11]; 50 µM): 0.00696
- probe-labelled cysteine peptide fold change ([12]; 10 µM): 0.0883
- probe-labelled cysteine peptide fold change ([12]; 50 µM): 0.106
- probe-labelled cysteine peptide fold change ([13]; 10 µM): 0.363
- probe-labelled cysteine peptide fold change ([13]; 50 µM): 0.27
- probe-labelled cysteine peptide fold change ([14]; 10 µM): -0.143
- probe-labelled cysteine peptide fold change ([14]; 50 µM): -0.259
- probe-labelled cysteine peptide fold change ([15]; 10 µM): -0.223
- probe-labelled cysteine peptide fold change ([15]; 50 µM): 0.311
- probe-labelled cysteine peptide fold change ([16]; 10 µM): -0.105
- probe-labelled cysteine peptide fold change ([16]; 50 µM): -0.188
- probe-labelled cysteine peptide fold change ([17]; 10 µM): 0.23
- probe-labelled cysteine peptide fold change ([17]; 50 µM): 0.177
- probe-labelled cysteine peptide fold change ([18]; 10 µM): -0.107
- probe-labelled cysteine peptide fold change ([18]; 50 µM): -1.08
- probe-labelled cysteine peptide fold change ([19]; 10 µM): -0.282
- probe-labelled cysteine peptide fold change ([19]; 50 µM): -1.22
- probe-labelled cysteine peptide fold change ([20]; 10 µM): -0.164
- probe-labelled cysteine peptide fold change ([20]; 50 µM): -1.09
- probe-labelled cysteine peptide fold change ([21]; 10 µM): 0.232
- probe-labelled cysteine peptide fold change ([21]; 50 µM): 0.226
- probe-labelled cysteine peptide fold change ([22]; 10 µM): -0.00834
- probe-labelled cysteine peptide fold change ([22]; 50 µM): 0.0362
- probe-labelled cysteine peptide fold change ([23]; 10 µM): -0.125
- probe-labelled cysteine peptide fold change ([23]; 50 µM): -0.398
